Measured values reported in PubChem BioAssay AID1851 (National Center for Advancing Translational Sciences (NCATS), 2009).
Values joined by “and” are separate entries in the source; they are usually repeats but may differ in a detail not shown here. Identical values can stand only once. The campaign covered roughly 16,000 compounds. About 5,700 (36%) were called active. Inconclusive results (about 24%) are left out. The call rests on the fitted dose curve; in most records, active means well fitted curve in the direction sought with a large enough effect; inconclusive means small, poorly fitted or top-dose-only effect, or effect the other way; inactive means no such curve, though single readings can be large or run the other way. This is one part of the list.

Target: Cytochrome P450 1A2 (Homo sapiens) (UniProt P05177)
Sequence (P05177 whole entry, looked up): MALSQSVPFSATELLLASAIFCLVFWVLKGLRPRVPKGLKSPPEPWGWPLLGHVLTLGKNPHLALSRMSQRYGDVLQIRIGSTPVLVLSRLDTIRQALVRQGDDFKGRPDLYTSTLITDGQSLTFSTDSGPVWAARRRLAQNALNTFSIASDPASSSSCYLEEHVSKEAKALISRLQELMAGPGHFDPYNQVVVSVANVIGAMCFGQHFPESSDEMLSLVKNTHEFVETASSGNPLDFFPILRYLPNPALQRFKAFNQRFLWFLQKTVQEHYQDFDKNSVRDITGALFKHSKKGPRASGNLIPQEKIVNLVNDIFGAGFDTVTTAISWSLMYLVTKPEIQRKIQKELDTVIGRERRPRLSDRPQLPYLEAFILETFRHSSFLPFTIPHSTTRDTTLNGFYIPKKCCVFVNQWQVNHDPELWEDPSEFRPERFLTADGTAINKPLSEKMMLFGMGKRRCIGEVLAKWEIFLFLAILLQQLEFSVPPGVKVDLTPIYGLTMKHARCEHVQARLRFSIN
Experiment: Cytochrome panel assay with activity outcomes
Settings: recombinant CYP, pro-luciferin dealkylation, luminescence, p450-cyp1a2; series mostly up to 57.1 µM; activity, negative = inhibition: at the top concentration
On the % scale 0 is the no-effect control and ±100 the full control effect.

| Structure (SMILES) | activity, negative = inhibition | AC50 |
| --- | --- | --- |
| O=C(Nc1ccccc1)N1CC[C@@]2(CCCN(C(=O)c3cnccn3)C2)C1 | -8.64% (inactive) | – |
| COC(=O)[C@@]1(Cc2ccccc2)[C@H]2c3cc(C(=O)N4CCCC4)n(Cc4cc(F)cc5c4OCOC5)c3C[C@H]2CN1C(=O)c1ccccc1 | – | inactive |
| NS(=O)(=O)c1ccc(N=Nc2cc3ccccc3c(C(=O)O)c2O)cc1 | – | 1 µM (active) |
| O=c1cnc2cnc(Nc3ccccc3)nc2n1Cc1ccc(F)cc1 | – | 1 µM (active) |
| CCOC(=O)N1CCC(NS(=O)(=O)c2ccc3c(c2)C(C)(C)C(=O)N3C)CC1 | 14% (inactive) | – |
| CC(C)(C)NC(=O)NC(=O)CSc1nnc2ccccn12 | -9.41% (inactive) | – |
| CNC(=S)N1CCN(c2cccc(OC)c2)CC1 | – | 15.8 µM (active) |
| CNC(=S)N1N=C(c2ccc(OC)cc2)CC1c1ccc(N(C)C)cc1 (stereo unspecified) | – | 10 µM (active) |
| Cc1cc(S(=O)(=O)NCCCN2CCOCC2)ccc1F | -23% (inactive) | – |
| CCC(=O)NC(NCC1CCCO1)C(Cl)(Cl)Cl (stereo unspecified) | 9.29% (inactive) | – |
| COC(=O)[C@@]1(Cc2ccc(F)cc2)[C@H]2c3cc(C(=O)N(C)C)n(Cc4ccc(C)o4)c3C[C@H]2CN1C(=O)c1ccccc1 | -12.5% (inactive) | – |
| O=C(NCc1cc(F)cc2c1OCCO2)[C@H]1C[C@@H]1[C@H](NP(=O)(c1ccccc1)c1ccccc1)c1ccccc1 | – | 15.8 µM (active) |
| Brc1ccccc1OCCOCCOc1cccc2cccnc12 | – | 2.24 µM (active) |
| c1ccc(Nc2nc(-c3ccc4c(c3)OCO4)nc3ccccc23)cc1 | – | 1.26 µM (active) |
| c1cc2c(cc1C1CCCCC1)c1c3n2CCN[C@H]3CCC1 | – | 15.8 µM (active) |
| CC(C)(C)NC[C@@H](O)c1ccc(O)c(CO)n1 | 10.1% [at 2.29 µM] (inactive) | – |
| Cc1nc(Cl)c(C#N)cc1-c1ccccc1 | – | 1 µM (active) |
| CCn1ccnc1C[C@@H]1COc2ccccc2O1 | – | 15.8 µM (active) |
| Cc1c(C#N)c(=O)oc2ccc3ccccc3c12 | – | 0.126 µM (active) |
| O=[N+]([O-])c1ccc2c(c1)Cc1cc(N=Cc3ccc4c(c3)OCO4)ccc1-2 | – | 0.794 µM (active) |
| COc1ccc(/C=N/NC(N)=S)cc1OC(=O)c1cccc2ccccc12 | – | 1.58 µM (active) |
| CN(C)CCCN1c2ccc3ccccc3c2Sc2cccc(Cl)c21 | – | 1 µM (active) |

| Structure (SMILES) | activity, negative = inhibition | AC50 |
| --- | --- | --- |
| NCCNC(=O)c1ccc(Cl)cc1 | – | 12.6 µM (active) and 10 µM (active) |
| Oc1c(CN2CCOCC2)cc(-c2ccccc2)cc1CN1CCOCC1 | -25.6% (inactive) | – |
| Cc1ccc(C2C3=C(CCCC3=O)Nc3nc(SCC(=O)NCc4ccco4)[nH]c(=O)c32)cc1 (stereo unspecified) | -17.4% (inactive) | – |
| CCn1c(SCc2nc3ccccc3[nH]2)nnc1-c1ccc(OC)cc1 | – | 25.1 µM (active) |
| CC(=O)Nc1ccc(NC(=O)C2CCN(S(=O)(=O)c3cccc4nonc34)CC2)cc1 | -2.52% (inactive) | – |
| COc1ccccc1CN1CCC2(CC1)CCN(C(=O)c1c(C)noc1C)CC2 | -17.2% (inactive) | – |
| O=c1c(-c2cccs2)nc2cncnc2n1C1CC1 | – | 2.51 µM (active) |
| COCCNc1nc(SCc2ccccc2)nc2sc3c(c12)CCC3 | – | 1 µM (active) |
| CCOc1ccc(N(CCC#N)S(=O)(=O)c2ccc(OC)cc2)cc1 | 2.01% (inactive) | – |
| CC(=O)OC1CCC(OC(C)=O)c2c1n([O-])c(C)c(C)[n+]2=O (stereo unspecified) | -11.4% (inactive) | – |
| C[C@H](NC(=O)Cn1cncn1)c1ccccc1 | -3.83% (inactive) | – |
| COc1ccc(CNc2cc(-c3cccnc3)ncn2)c(OC)c1 | – | 1.26 µM (active) |
| CC(=O)NS(=O)(=O)c1ccc(NC(=S)NC(=O)C(C)(C)C)cc1 | 3.06% (inactive) | – |
| CC(C)(C)N(NC(=O)c1ccccc1)C(=O)c1cccc(C(=O)N(NC(=O)c2ccccc2)C(C)(C)C)c1 | 2.94% (inactive) | – |
| COc1cccc(Nc2ncc3nc(C)c(=O)n(C4CC4)c3n2)c1 | – | 1.26 µM (active) |
| CCCC(=O)Nc1c(C)n[nH]c1C | -12.9% (inactive) | – |
| CC(C)C(NS(=O)(=O)c1cccc2nsnc12)C(=O)N1CCc2ccccc2C1 (stereo unspecified) | -21.9% (inactive) | – |
| COc1ccc2[nH]c(-c3ccccc3)c(CCNC(C)=O)c2c1 | – | 1.26 µM (active) |
| O=C(CCCCCn1c(=O)[nH]c2ccsc2c1=O)NCc1ccc2c(c1)OCO2 | – | 14.1 µM (active) |
| CN(C)CCOC(=O)[C@@H](c1ccccc1)C1(O)CCCC1 | -20.8% [at 25.6 µM] (inactive) | – |
| CN(C)c1ccc(-c2nccc(NCc3cccs3)n2)cc1 | – | 0.398 µM (active) |
| COc1ccc(/C=C(/C#N)C(=O)Nc2cc(C)ccc2C)cc1C(=O)O | -0.1% (inactive) | – |

| Structure (SMILES) | activity, negative = inhibition | AC50 |
| --- | --- | --- |
| O=C(Oc1ccccc1)N1CCC2(CC1)CCN(c1ccncc1)CC2 | -10.5% (inactive) | – |
| CCOC(=O)c1ccc(S(=O)(=O)N2CCN(C)CC2)cc1 | -6.34% (inactive) | – |
| CCNc1ncc2nc(-c3ccc(Cl)cc3)c(=O)n(C[C@H]3CCCO3)c2n1 | – | 0.794 µM (active) |
| CO/N=C(\C)CCN1CCc2nc(-c3ccccc3)c(-c3ccccc3)cc2C1 | 7.31% [at 11.4 µM] (inactive) | – |
| O=C1C=C(c2cccs2)CC(c2cccs2)C1n1cnc([N+](=O)[O-])c1 (stereo unspecified) | – | 3.16 µM (active) |
| CC(C)(C)N1C(=O)[C@H]2[C@@H]3[C@H](O)C=CC(=O)[C@H]3CC[C@H]2C1=O | -5.4% [at 11.4 µM] (inactive) | – |
| CCc1nnc(NC(=O)C2CCN(C(=O)NC3CCCCC3)CC2)s1 | -6.52% (inactive) | – |
| O=C(OCC#CCSc1nnc(-c2cccc3ccccc23)o1)c1ccco1 | – | 0.398 µM (active) |
| COc1ccc(O[C@H]2C=C[C@@H](c3ccccc3)O[C@@H]2CON=C(C)C)cc1 | -2.27% [at 11.4 µM] (inactive) | – |
| Cc1ccccc1C(=N)c1ccccc1Cc1cccc2ccccc12 | -17.6% [at 2.29 µM] (inactive) | – |
| CCNc1nc(Sc2ccc(C)cc2)cc(C(F)(F)F)n1 | – | 3.16 µM (active) |
| CCN(CC)S(=O)(=O)c1ccc2c3c(cccc13)C(=O)S2 | – | 1.26 µM (active) |
| Cn1c(=O)c(-c2ccccc2)nc2cnc(OCc3ccccc3)nc21 | – | 1.58 µM (active) |
| O=C(O)C1=CC(=C(c2ccc(O)c(C(=O)O)c2)c2ccc(O)c(C(=O)O)c2)C=CC1=O | – | 10 µM (active) |
| CCN1C(=O)/C(=C2\SC(=S)N(CCCOC)C2=O)c2ccccc21 | – | 1.58 µM (active) |
| NCCNS(=O)(=O)c1ccc(N)cc1 | -3.44% [at 11.4 µM] (inactive) | – |
| Cc1cccc(CNc2ncnc3ccc(-c4ccc5c(c4)OCO5)cc23)c1 | – | 0.501 µM (active) |
| Cn1c(CN2CCOCC2)nnc1SCc1ccccc1 | 2.44% (inactive) | – |
| Cc1cc(Cc2cc(C)cc(C(C)(C)C)c2O)c(O)c(Cc2cc(C)cc(C(C)(C)C)c2O)c1 | -15.6% [at 2.29 µM] (inactive) | – |
| O=C1C[C@@H](O)[C@@H](O)[C@H]2[C@@H]3C(=O)N(Cc4ccc5c(c4)OCO5)C(=O)[C@@H]3CC[C@H]12 | -14.6% [at 11.4 µM] (inactive) and 4.43% [at 11.4 µM] (inactive) | – |
| CC[C@H](C(=O)c1cccs1)C(O)(C(F)(F)F)C(F)(F)F | -17.5% [at 2.29 µM] (inactive) | – |
